From PubChem BioAssay
Hits are enriched below; roughly 21% of the tested compounds scored in any of these assays.
DT40 TDP1 CPT: DT40-hTDP1 cell growth loss with CPT | Potency, µM (series often up to 46.2 µM), for inactives: top-dose activity change, negative = growth inhibition, usual class: inhibitors | 420,000 compounds, 12% hits | chicken DT40 Tdp1-/-;hTDP1 cells + 20 nM CPT, ATP luminescence, 48 h; note: potency is the fitted concentration of half-maximal effect; % is set by controls: 0 for no effect and ±100 for the full control effect; nearly all actives have a fitted effect of over 55% in size
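Chicken DT40 Tdp1-/- cells complemented with human TDP1, 400 cells/well, exposed to compounds plus 20 nM camptothecin for at least 48 h at 37 C; viability read as ATP content by CellTiter-Glo luminescence.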
DRD3 antagonist: antagonists of human D3 dopamine receptor. max response, negative = inhibition, %. P35462. D3R cells, DiscoveRx beta-arrestin luminescence, antagonist mode; active compounds read low. AID 652054. 360,000 compounds, 2.5% hits; in the data active = max response below about -50%; inconclusive = no clear call, values can overlap the other calls; note: % is set by controls: 0 for no effect and ±100 for the full control effect
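Cells expressing the human receptor were seeded at 1500 cells/well, incubated overnight at 37 degrees C in 5% CO2, then exposed to library compounds with dopamine controls for 90 minutes at 37 degrees C before luminescent detection.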
D3 ag: activates the human D3 dopamine receptor; max activation, %; 410,000 compounds, 0.58% hits; P35462; D3R DiscoveRx beta-arrestin cells, luminescence, 90 min; in the data active = max activation above about 30%; note: 0% is about no effect
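Cells at 1500/well, incubated overnight, then treated with pinned compounds (dopamine as control) for 90 min at 37 degrees C. DiscoveRx reagent added for 30 - 60 minutes at room temperature; luminescence read.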
IL1B secr inh: blocks inflammasome-driven IL-1 beta release | THP-1 LPS/ATP IL-1B secretion, AlphaLISA, 16 h; active compounds read low | activity change, % at 57.5 µM | 360,000 compounds, 4.7% hits | AID 743279; in the data active = activity change below about -50%; inconclusive = mostly about -30% to -49%; note: % is set by controls: 0 for no effect and ±100 for the full control effect
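Secreted IL-1B measured by AlphaLISA bead assay after 16 h compound exposure of THP-1 cells; compounds (final up to 57.5 uM) added 1 h before LPS (250 ng/mL) and ATP (1.25 mM) stimulation; lower signal means less secretion.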
DT40 TDP1 no CPT: qHTS for Inhibitors of human tyrosyl-DNA phosphodiesterase 1 (TDP1): qHTS in cells in absence of CPT | AID 686978, 2013 | 420,000 compounds, 15% hits | Potency, µM (titrated, usually from 46.2 µM), for inactives: at the highest dose activity change, negative = growth inhibition, hits mostly inhibitors | DT40 Tdp1-/- hTDP1 cells, no CPT, ATP luminescence, 48 h; note: potency is the fitted concentration of half-maximal effect; % is set by controls: 0 for no effect and ±100 for the full control effect; nearly all actives have a fitted effect of over 55% in size
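Stably hTDP1-transfected Tdp1-null chicken DT40 cells were treated with library compounds minus camptothecin and grown for at least 48 hr at 37 °C, after which cellular ATP was quantified by luminescence.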
ClpP mod: qHTS Assay for Activators of ClpP; purified B. subtilis ClpP, FRET peptide cleavage, 20 min; AID 651965, 2013; Potency, µM (doses to about 57.5 µM), without a hit: at the highest dose activity change, negative = active; 340,000 compounds, 1.9% hits; ATP-dependent Clp protease proteolytic subunit (Bacillus subtilis (strain 168)), P80244; active = well fitted falling curve with a large enough effect; inconclusive = small, poorly fitted or top-dose-only effect; inactive = no such curve, though single readings can be large or run the other way; note: potency is the fitted concentration of half-maximal effect; the source files actives as falling curves though it sought activators and does not explain the sign; nearly all actives have a fitted effect of over 65% in size
Target sequence (P80244 whole entry, looked up): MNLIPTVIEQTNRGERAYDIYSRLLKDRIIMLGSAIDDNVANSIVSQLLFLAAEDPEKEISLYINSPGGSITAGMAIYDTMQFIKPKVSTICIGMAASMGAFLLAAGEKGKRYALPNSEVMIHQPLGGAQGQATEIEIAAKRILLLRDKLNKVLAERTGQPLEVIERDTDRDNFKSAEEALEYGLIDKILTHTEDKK
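Purified B. subtilis ClpP, 10 microg/mL final in Tris/HCl pH8 with KCl, BSA, glycerol and Tween-20, cleaved an Abz/nitrotyrosine-quenched decapeptide. Fluorescence (ex 320, em 430) was read at 0 and 20 min at room temperature. Delta was normalized to 5.8 microM ADEP and DMSO/no-enzyme controls.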
Numbers without * were called inactive; u = inconclusive; x = no result shown. Unless noted, calls come from the whole dose curve; as a rule, active = well fitted inhibition curve with a large enough effect; inconclusive = small, poorly fitted or top-dose-only effect; inactive = flat fitted curve, though single readings scatter.

SMILES	DT40 TDP1 CPT	DRD3 antagonist	D3 ag	IL1B secr inh	DT40 TDP1 no CPT	ClpP mod
c1ccc(-c2sc3ccccc3c2-c2ccc(OCCN3CCCC3)cc2)cc1	21µM*	u	-19	u	15µM*	u
COCCCNc1nc2c(-c3ccc(Cl)cc3)nnn2c2ccccc12	4%	0	-6	39	-6%	u
CS(=O)(=O)Nc1cccc(-c2cc(NC=O)c3ncc(-c4ccc(F)cc4)n3c2)c1	23µM*	18	2	34	u	u
Cc1ccc(-c2cc(C(=O)N3CCOCC3)c3ccccc3n2)o1	u	-2	-3	6	18µM*	x
Cc1ccc(S(=O)(=O)NCC(=O)OCN2C(=O)c3ccccc3C2=O)cc1	u	7	3	17	21µM*	0%
CCCCN(CCCC)C1=C(C(=O)c2ccccc2)N(C)S(=O)(=O)c2ccccc21	u	x	2	x	u	0%
CCn1c(=O)cc(SCC(=O)NCc2cccc(Cl)c2)c2ccccc21	u	x	-2	x	9.2µM*	-18%
COC(=O)Cc1c(C)c2cc3c(c(C)c2oc1=O)OCN(CCc1ccccc1F)C3	u	x	0	x	u	4%
COC(=O)CC1C(=O)NCCN1C(=O)CSc1nnnn1-c1ccc(OC)cc1 (centres undefined)	3%	10	0	24	4%	0%
COc1cc(OC)c(NC(=O)CSC2=Nc3ccccc3N=C(c3ccc(F)cc3)C2)cc1Cl	u	x	7	x	u	1%
CCOc1cc(N2CCOCC2)c(OCC)cc1NC(=O)c1cccc(N(C)C)c1	u	16	6	-3	21µM*	x
O=C1CCCC2=C1C(c1ccncc1)c1c(nc(SCc3ccccc3Cl)[nH]c1=O)N2 (centres undefined)	-16%	13	4	-21	-23%	u
COC(=O)c1ccc2c(=O)n(CCCCCC(=O)N3CCN(c4cc(Cl)ccc4C)CC3)c(=O)[nH]c2c1	7.3µM*	x	8	x	5.8µM*	-3%
CN(C)C(=O)N1CCN(S(=O)(=O)c2ccc3ccccc3c2)CC1	10%	-11	30*	-11	u	x
COC(=O)C1=C(C)N(Cc2ccccc2)C(=NCc2cc(OC)c(OC)c(OC)c2)N[C@H]1CCc1ccccc1	21µM*	9	-13	-58*	16µM*	-5%
COc1ccc(NC(=O)c2cc(-c3cc(F)ccc3OC(C)C)n[nH]2)c(C)c1	u	16	14	-26	16µM*	-1%
COc1ccccc1NC(C)C(=O)Nc1ccc(C(C)=O)cc1 (centres undefined)	u	-22	-6	2	21µM*	3%
Cc1cccc(S(=O)(=O)c2cn(Cc3ccccc3)c3cc(N4CCCCC4)c(F)cc3c2=O)c1	u	x	-10	x	u	-11%
Cc1nn(CCOc2cccc(Cl)c2)c(C)c1[N+](=O)[O-]	-29%	-64*	-15	u	-20%	0%
O=C(Cc1ccc(Cl)cc1)c1c[nH]c(C(=O)NCc2cccnc2)c1	1%	-2	0	0	-4%	-1%
COCCNC(=O)Cn1cc(/C=C(\C#N)C(=O)NC2CCCC2)c2ccccc21	-1%	-60*	-5	-10	u	5%
Cc1ccc(SC(=O)c2c([N+](=O)[O-])c(C)nn2C)cc1	18µM*	u	-19	-65*	15µM*	x
COc1ccccc1CNC(=O)CN1C(=O)NC2(CCCCCC2)C1=O	9%	34	0	5	-24%	1%
